The panel holds about 83,000 compounds, 20% with a hit somewhere; the sample as a whole holds those more often.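 Single-dose data. Exposure time 48 hours. Values below 10 considered active.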 Active and inactive are the calls of the source.
What was measured:
Assay in all cases: NCI-60 one-dose screen, 48 h (100 = growth as untreated, 0 = no growth, -100 = all killed)
Settings in all cases: 10 µM unless noted
NCI-H23 lung = system: NCI-H23 lung
NCI-H226 lung = system: NCI-H226 lung
NCI-H322M lung = system: NCI-H322M lung
HOP-62 NSCLC = system: HOP-62 NSCLC
NCI-H460 lung = system: NCI-H460 lung
HOP-92 NSCLC = system: HOP-92 NSCLC
NCI-H522 lung = system: NCI-H522 lung
A549/ATCC NSCLC = system: A549/ATCC NSCLC
786-0 renal = system: 786-0 renal
COLO 205 colon = system: COLO 205 colon
DU-145 prostate = system: DU-145 prostate
MALME-3M melanoma = system: MALME-3M melanoma
MDA-MB-231 breast = system: MDA-MB-231 breast
RXF 393 renal = system: RXF 393 renal
SF-268 CNS = system: SF-268 CNS
SF-295 CNS = system: SF-295 CNS
SF-539 CNS = system: SF-539 CNS
UACC-257 melanoma = system: UACC-257 melanoma
M14 melanoma = system: M14 melanoma
K-562 leukemia = system: K-562 leukemia

Measured: growth

CC(/C=N/NC(N)=S)Cc1ccc(C(C)C)cc1 (stereo not drawn)
active: NCI-H522 lung -26.6%
inactive: NCI-H23 lung 51% | NCI-H226 lung 66.6% | NCI-H322M lung 104% | HOP-62 NSCLC 89.1% | NCI-H460 lung 82.8% | HOP-92 NSCLC 69.9% | A549/ATCC NSCLC 89.5% | 786-0 renal 51% | COLO 205 colon 68% | DU-145 prostate 129% | MALME-3M melanoma 82.9% | MDA-MB-231 breast 85.4% | RXF 393 renal 69.2% | SF-268 CNS 129% | SF-295 CNS 73.2% | SF-539 CNS 59% | UACC-257 melanoma 69.9% | M14 melanoma 74.2%

CC1(C)OCC(COC(c2ccccc2)(c2ccccc2)c2ccccc2)O1 (stereo not drawn)
inactive: NCI-H23 lung 104% | NCI-H226 lung 92.1% | NCI-H322M lung 92.2% | HOP-62 NSCLC 96.1% | NCI-H460 lung 104% | HOP-92 NSCLC 89.4% | NCI-H522 lung 88.8% | A549/ATCC NSCLC 86.3% | 786-0 renal 104% | COLO 205 colon 109% | DU-145 prostate 100% | K-562 leukemia 111% | MDA-MB-231 breast 91.7% | RXF 393 renal 116% | SF-268 CNS 94.2% | SF-295 CNS 99.2% | SF-539 CNS 104% | UACC-257 melanoma 91.7% | M14 melanoma 95.1%

Cc1ccccc1NC(=O)Cc1csc2[n+]1C(=O)/C(=C/c1ccc([N+](=O)[O-])cc1)S2
inactive: NCI-H23 lung 93.1% | NCI-H226 lung 91.1% | NCI-H322M lung 103% | HOP-62 NSCLC 86.7% | NCI-H460 lung 104% | HOP-92 NSCLC 79.5% | NCI-H522 lung 86.3% | A549/ATCC NSCLC 99.8% | 786-0 renal 93.5% | COLO 205 colon 105% | K-562 leukemia 88.3% | MALME-3M melanoma 99.3% | MDA-MB-231 breast 97.7% | RXF 393 renal 111% | SF-268 CNS 95.9% | SF-295 CNS 99.7% | SF-539 CNS 104% | UACC-257 melanoma 104% | M14 melanoma 85.8%

O=C1C=Cc2ccccc2/C1=C/c1nc(-c2ccccc2)oc1O
inactive: NCI-H23 lung 82.1% | NCI-H226 lung 73% | NCI-H322M lung 90.6% | HOP-62 NSCLC 88.1% | NCI-H460 lung 98.5% | HOP-92 NSCLC 103% | NCI-H522 lung 90.3% | A549/ATCC NSCLC 107% | 786-0 renal 107% | COLO 205 colon 87.5% | K-562 leukemia 96.8% | MALME-3M melanoma 74.4% | MDA-MB-231 breast 73.6% | RXF 393 renal 101% | SF-268 CNS 84.8% | SF-295 CNS 101% | SF-539 CNS 87.7% | UACC-257 melanoma 105% | M14 melanoma 93.5%

Oc1c(C(Nc2ccccc2)c2ccccc2)ccc2cccnc12 (stereo not drawn)
active: NCI-H522 lung 4.85% | SF-295 CNS 6.25%
inactive: NCI-H23 lung 51% | NCI-H226 lung 33.2% | NCI-H322M lung 46.4% | HOP-62 NSCLC 24.1% | NCI-H460 lung 20.7% | HOP-92 NSCLC 19.9% | A549/ATCC NSCLC 37.3% | 786-0 renal 39.3% | COLO 205 colon 16.8% | DU-145 prostate 57.8% | K-562 leukemia 32.1% | MALME-3M melanoma 87.6% | RXF 393 renal 74.9% | SF-268 CNS 33.4% | SF-539 CNS 27.2% | UACC-257 melanoma 64.3% | M14 melanoma 45.8%

NC(=Nc1nc(-c2ccccn2)cc2ccccc12)c1ccccn1
active: NCI-H23 lung -90.1% | HOP-62 NSCLC 8.21% | NCI-H460 lung 1.13% | HOP-92 NSCLC -2.84% | A549/ATCC NSCLC -54.2% | 786-0 renal 3.78% | DU-145 prostate 1.76% | K-562 leukemia -22.8% | RXF 393 renal 1.1% | SF-539 CNS -18.6% | UACC-257 melanoma -4.44% | M14 melanoma -55%
inactive: NCI-H226 lung 21.4% | NCI-H322M lung 21.6% | NCI-H522 lung 36.3% | MALME-3M melanoma 19% | MDA-MB-231 breast 47.8% | SF-268 CNS 13.1% | SF-295 CNS 17.9%

C(=N\Nc1ccc2ccccc2n1)/c1ccccn1
active: NCI-H322M lung -5.75% | HOP-62 NSCLC 6.17% | NCI-H460 lung 3.31% | A549/ATCC NSCLC 8.26% | MALME-3M melanoma -23.6% | SF-539 CNS -14.2% | UACC-257 melanoma -3.38%
inactive: NCI-H23 lung 32.4% | NCI-H226 lung 10.9% | HOP-92 NSCLC 42.2% | NCI-H522 lung 20.2% | 786-0 renal 22.1% | DU-145 prostate 22.7% | K-562 leukemia 15.4% | MDA-MB-231 breast 30.5% | RXF 393 renal 16.7% | SF-268 CNS 16.7% | SF-295 CNS 14.7%

O=C(/C(Cl)=N/O)c1ccc(-c2ccccc2)cc1
active: 786-0 renal -80.7%
inactive: NCI-H23 lung 93.4% | NCI-H226 lung 88.7% | NCI-H322M lung 94.3% | HOP-62 NSCLC 96.4% | NCI-H460 lung 107% | HOP-92 NSCLC 82.1% | NCI-H522 lung 30.7% | A549/ATCC NSCLC 107% | COLO 205 colon 85.5% | DU-145 prostate 109% | K-562 leukemia 63.8% | MALME-3M melanoma 24.8% | RXF 393 renal 95.4% | SF-268 CNS 101% | SF-295 CNS 104% | SF-539 CNS 96.4% | UACC-257 melanoma 99.7% | M14 melanoma 96.7%

CN1CCC(c2ccccc2)(c2ccccc2)C(=O)C1
inactive: NCI-H23 lung 80.1% | NCI-H226 lung 67.7% | NCI-H322M lung 87.6% | HOP-62 NSCLC 107% | NCI-H460 lung 98% | HOP-92 NSCLC 89% | NCI-H522 lung 75.4% | A549/ATCC NSCLC 79.7% | 786-0 renal 86.7% | COLO 205 colon 98.4% | DU-145 prostate 102% | K-562 leukemia 65.6% | MALME-3M melanoma 90.7% | RXF 393 renal 95.7% | SF-268 CNS 104% | SF-295 CNS 85.8% | SF-539 CNS 94.3% | UACC-257 melanoma 95% | M14 melanoma 92.4%

CCCCN(CCCC)CCCCCCCCCCO
inactive: NCI-H23 lung 97% | NCI-H226 lung 105% | NCI-H322M lung 95.1% | HOP-62 NSCLC 104% | NCI-H460 lung 110% | HOP-92 NSCLC 129% | NCI-H522 lung 75.9% | A549/ATCC NSCLC 115% | 786-0 renal 92.1% | COLO 205 colon 106% | DU-145 prostate 111% | K-562 leukemia 93.9% | MDA-MB-231 breast 120% | RXF 393 renal 106% | SF-268 CNS 109% | SF-539 CNS 105% | UACC-257 melanoma 106% | M14 melanoma 93%

— PubChem BioAssay (NCI)
